In PubChem BioAssay (NCI):
About 79,000 compounds went through this panel and 15% of them were active in at least one assay; those are over-represented in the sample as a whole. Calls of active or inactive are those of the source. Rule as the data show it: active = growth inhibition above about 70%; inactive = the rest.

What was measured:
[1] = NCI Yeast Anticancer Drug Screen. Data for the wt2 strain (AID 169);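 also: 0% = growth of vehicle-treated yeast cultures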; conditions: S. cerevisiae wt2 strain growth inhibition, active compounds read high
In short: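 Treated yeast vs. vehicle-treated yeast: growth inhibition determined.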

[2] = NCI Yeast Anticancer Drug Screen. Data for the mlh1 strain (AID 171);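 also: 0% = growth of vehicle-treated control cultures of the same strain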; conditions: S. cerevisiae mlh1 strain growth inhibition, active compounds read high
In short: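 A yeast strain with a defined genetic lesion serves as the test organism. Cultures receive compound or vehicle, and growth is measured.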

[3] = NCI Yeast Anticancer Drug Screen. Data for the sgs1 strain (AID 173);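 also: 0% = growth of vehicle-only control cultures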; conditions: S. cerevisiae sgs1 mutant, active compounds read high
In short: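 A genetically defined yeast mutant is incubated with the test compound, and its growth is compared to that of the same strain given vehicle.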

[4] = NCI Yeast Anticancer Drug Screen. Data for the mlh1 rad18 strain (AID 175); conditions: S. cerevisiae mlh1 rad18 strain growth inhibition, active compounds read high
In short: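 Steps: expose repair-defective yeast to compound; measure growth; express inhibition against vehicle-treated controls.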

[5] = NCI Yeast Anticancer Drug Screen. Data for the rad18 strain (AID 177); conditions: S. cerevisiae rad18 mutant growth inhibition, active compounds read high
In short: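 Measured value is growth inhibition of a yeast strain bearing a DNA repair alteration, referenced to vehicle-treated cells.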

[6] = NCI Yeast Anticancer Drug Screen. Data for the rad52 strain (AID 147);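 also: 0% = growth of vehicle-treated control cultures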; conditions: S. cerevisiae rad52 mutant growth inhibition, active compounds read high
In short: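 Here a repair-compromised yeast strain receives each compound; its growth is then quantified and normalised to vehicle-only controls.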

[7] = NCI Yeast Anticancer Drug Screen. Data for the wt1 strain (AID 149);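 also: 0% = growth of vehicle-treated wt1 cultures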; conditions: S. cerevisiae wt1 strain (SPY 50644) growth inhibition, active compounds read high
In short: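 Readout: yeast growth inhibition, normalised to vehicle controls, in the wt1 strain exposed to test compounds.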

[8] = NCI Yeast Anticancer Drug Screen. Data for the rad50EPP+ strain (AID 151);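 also: 0% = growth of vehicle-treated control cultures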; conditions: S. cerevisiae rad50 mutant strain, active compounds read high
In short: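 Read-out is yeast growth inhibition relative to vehicle; cells used were the rad50EPP+ strain.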

[9] = NCI Yeast Anticancer Drug Screen. Data for the mgt1 strain (AID 153); conditions: S. cerevisiae mgt1 mutant growth inhibition, active compounds read high
In short: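 Measured: inhibition of mgt1 yeast growth by compound, normalized to vehicle-treated cultures.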

[10] = NCI Yeast Anticancer Drug Screen. Data for the rad50 strain (AID 155);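 also: 0% = growth of vehicle-only cultures of the same strain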; conditions: S. cerevisiae rad50 strain growth inhibition, active compounds read high
In short: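 Compounds were tested on a yeast strain with an engineered DNA damage repair alteration; the reported value is growth inhibition normalised to vehicle treatment.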

[11] = NCI Yeast Anticancer Drug Screen. Data for the mec2-1 strain (AID 157); conditions: S. cerevisiae mec2-1 strain, active compounds read high
In short: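 Using mec2-1 yeast: add compound, measure growth, express inhibition versus vehicle-treated cultures.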

[12] = NCI Yeast Anticancer Drug Screen. Data for the rad14 strain (AID 159);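 also: 0% = growth of vehicle-treated control cultures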; conditions: S. cerevisiae rad14 strain growth inhibition, active compounds read high
In short: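 Compound-treated yeast with a defined DNA-repair lesion; growth inhibition normalised to vehicle-treated cultures.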

[13] = NCI Yeast Anticancer Drug Screen. Data for the sgs1 mgt1 strain (AID 161);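 also: 0% = growth of cultures given vehicle only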; conditions: S. cerevisiae sgs1 mgt1 strain, active compounds read high
In short: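 Growth of a repair-deficient yeast mutant was monitored after compound treatment and expressed as inhibition relative to vehicle-treated cultures.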

[14] = NCI Yeast Anticancer Drug Screen. Data for the CLN2oe strain (AID 163);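 also: 0% = growth of vehicle-only control cultures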; conditions: S. cerevisiae CLN2oe strain, active compounds read high
In short: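 Whole-cell yeast growth assay. A strain engineered for altered cell-cycle control received compound, and inhibition relative to vehicle-treated cultures was recorded.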

[15] = NCI Yeast Anticancer Drug Screen. Data for the cln2 rad14 strain (AID 165);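 also: 0% = growth equal to vehicle treated cultures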; conditions: S. cerevisiae cln2 rad14 strain, active compounds read high
In short: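 Yeast strain cln2 rad14, bearing defects in cell cycle control and DNA repair, serves as the test system; values reflect growth inhibition compared with vehicle.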

[16] = NCI Yeast Anticancer Drug Screen. Data for the bub3 strain (AID 167); conditions: S. cerevisiae bub3 mutant strain, active compounds read high
In short: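 Growth of a checkpoint-deficient yeast mutant is measured after compound exposure. Values represent inhibition relative to vehicle.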

[17] = at 5.0 µM (retest, dose inferred, filed as 0.5)
[18] = at 50.0 µM (retest, dose inferred, filed as 5.0)

Measured: growth inhibition

N#CC(=Nc1ccccc1F)Nc1ccccc1F
inactive: [1]; at 1.2 µM -2% | [1]; at 3.7 µM -3% | [1]; at 11.0 µM -5% | [1]; at 33.0 µM 2% | [1]; at 100.0 µM 3% | [2]; at 1.2 µM -1% | [2]; at 3.7 µM -5% | [2]; at 11.0 µM -6% | [2]; at 33.0 µM -2% | [2]; at 100.0 µM 5% | [3]; at 1.2 µM -3% | [3]; at 3.7 µM -7% | [3]; at 11.0 µM -6% | [3]; at 33.0 µM 12% | [3]; at 100.0 µM 24% | [4]; [17] -7% | [4]; [18] 0% | [4]; at 50.0 µM 66.8% | [5]; at 1.2 µM -6% | [5]; at 3.7 µM -7% | [5]; at 11.0 µM -10% | [5]; at 33.0 µM -2% | [5]; at 100.0 µM 9%

COc1cccc2c1C(=O)c1c(O)c3c(c(O)c1C2=O)C[C@@](O)(C(C)=O)C[C@@H]3OC1CC(OC(C)=O)C(OC(C)=O)C(C)O1 (stereo partly specified)
active: [10]; [18] 76% | [13]; [17] 98% | [13]; [18] 96% | [13]; at 50.0 µM 77% | [15]; [17] 96% | [15]; [18] 97% | [16]; [17] 98% | [16]; [18] 97% | [16]; at 50.0 µM 75.7% | [4]; at 50.0 µM 82.7%
inactive: [6]; at 1.2 µM -12% | [6]; at 3.7 µM -7% | [6]; at 11.0 µM 37% | [6]; at 33.0 µM 48% | [6]; at 100.0 µM 40% | [7]; at 1.2 µM -26% | [7]; at 3.7 µM -43% | [7]; at 11.0 µM -46% | [7]; at 33.0 µM -24% | [7]; at 100.0 µM -28% | [8]; at 1.2 µM -11% | [8]; at 3.7 µM -16% | [8]; at 11.0 µM -7% | [8]; at 33.0 µM 7% | [8]; at 100.0 µM 36% | [9]; at 1.2 µM -41% | [9]; at 3.7 µM -51% | [9]; at 11.0 µM -33% | [9]; at 33.0 µM -22% | [9]; at 100.0 µM -11% | [10]; at 1.2 µM -40% | [10]; at 3.7 µM -11% | [10]; [17] 22% | [10]; at 11.0 µM 39% | [10]; at 33.0 µM 51% | [10]; at 50.0 µM 56.2% | [10]; at 100.0 µM 47% | [11]; at 1.2 µM -64% | [11]; at 3.7 µM -46% | [11]; [17] 13% | [11]; at 11.0 µM -34% | [11]; at 33.0 µM -25% | [11]; [18] 41% | [11]; at 50.0 µM 60% | [11]; at 100.0 µM 1% | [12]; at 1.2 µM -35% | [12]; at 3.7 µM -3% | [12]; at 11.0 µM -6% | [12]; at 33.0 µM 10% | [12]; at 100.0 µM 29% | [14]; at 1.2 µM 3% | [14]; at 3.7 µM -2% | [14]; at 11.0 µM 12% | [14]; at 33.0 µM 11% | [14]; at 100.0 µM 19% | [15]; at 50.0 µM 17.3% | [16]; at 1.2 µM -54% | [16]; at 3.7 µM -38% | [16]; at 11.0 µM -50% | [16]; at 33.0 µM -35% | [16]; at 100.0 µM -4% | [1]; at 1.2 µM -23% | [1]; at 3.7 µM -18% | [1]; at 11.0 µM -2% | [1]; at 33.0 µM 0% | [1]; at 100.0 µM 12% | [2]; at 1.2 µM -41% | [2]; at 3.7 µM -37% | [2]; at 11.0 µM -30% | [2]; at 33.0 µM -8% | [2]; at 100.0 µM 18% | [3]; at 1.2 µM -17% | [3]; at 3.7 µM -23% | [3]; at 11.0 µM -14% | [3]; at 33.0 µM -3% | [3]; at 100.0 µM -9% | [4]; [17] 23% | [4]; [18] 62% | [5]; at 1.2 µM -28% | [5]; at 3.7 µM -29% | [5]; at 11.0 µM -16% | [5]; at 33.0 µM -5% | [5]; at 100.0 µM -1%
